Among the test systems are DU-145 prostate; K-562 leukemia; MALME-3M melanoma; MDA-MB-231 breast; RXF 393 renal; SF-268 CNS; SF-295 CNS; SF-539 CNS; UACC-257 melanoma; M14 melanoma.
Common to all, as to assay: NCI-60 one-dose screen, 48 h (100 = growth as untreated, 0 = no growth, -100 = all killed)
Holding throughout (conditions): 10 µM

This is part of a sample that, as a whole, favours compounds with a hit. Of some 83,000 tested, about 20% had one in any assay.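 Results are percent growth after 48 hours of single-concentration exposure. 100 means growth as in untreated cells, lower positive values show inhibition; negative values down to -100 show cell death.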 Unmarked numbers belong to inactive results. Active and inactive are the calls of the source. Rule for the calls: active = growth percent below 10; inactive = the rest.

With `COC(=O)/C=C\C(=O)OC`, the growth is 120% in the experiment with DU-145 prostate; 107% with K-562 leukemia; 139% in the experiment with MALME-3M melanoma; 104% in the experiment with MDA-MB-231 breast; 110% in the experiment with RXF 393 renal; 113% with SF-268 CNS. The growth with SF-295 CNS was 114%; with SF-539 CNS it was 103%; in the experiment on UACC-257 melanoma, 106%; in the experiment on M14 melanoma, 107%.
In the case of `NCC(=O)CCC(=O)O`, the growth is 121% with DU-145 prostate; 109% in the experiment with K-562 leukemia; 101% in the experiment with MALME-3M melanoma; 107% with MDA-MB-231 breast; 98.3% in the experiment with RXF 393 renal; 101% in the experiment on SF-268 CNS. In addition, the growth with SF-295 CNS is 106%; in the experiment with SF-539 CNS, 110%; with UACC-257 melanoma, 105%; in the experiment on M14 melanoma, 113%.
For the molecule `O=c1c2ccccc2c(Br)c(Br)c2ccccc12`, the growth in the experiment with DU-145 prostate was 114%; in the experiment with K-562 leukemia it was 52.6%; in the experiment on MALME-3M melanoma, 94.7%; in the experiment with MDA-MB-231 breast, 115%; in the experiment on RXF 393 renal it was 48%; in the experiment on SF-268 CNS, 110%. For the same molecule, the growth was 99.4% in the experiment with SF-295 CNS, 98.6% in the experiment on SF-539 CNS, 66.2% with UACC-257 melanoma and 5.89% (active) in the experiment on M14 melanoma.
In the case of `CCOc1ccc(Br)cc1/C=N\N=C\c1cc(Br)ccc1OCC`, the growth was 102% in the experiment with DU-145 prostate; 95.3% with K-562 leukemia; 105% in the experiment with MALME-3M melanoma; 108% with MDA-MB-231 breast; 145% with RXF 393 renal; 97.6% in the experiment on SF-268 CNS. Besides, the growth in the experiment on SF-295 CNS was 100%; in the experiment on SF-539 CNS, 101%; with UACC-257 melanoma, 92.7%; with M14 melanoma it was 98.6%.
As for `O=c1cc(-c2ccccc2)oc2c1ccc1ccccc12`, the growth in the experiment on DU-145 prostate was 102%; in the experiment with K-562 leukemia, 102%; in the experiment on MALME-3M melanoma it was 146%; in the experiment on MDA-MB-231 breast, 88.4%; with RXF 393 renal, 90.8%; in the experiment with SF-268 CNS, 101%. Also, the growth in the experiment with SF-295 CNS is 98%; in the experiment with SF-539 CNS, 81.2%; in the experiment with UACC-257 melanoma it was 97.3%; with M14 melanoma, 98.9%.
For `O=C(NC1CCCCC1)OCc1c(COC(=O)NC2CCCCC2)c(-c2ccc(Cl)c(Cl)c2)n2c1CCC2`, the growth in the experiment with DU-145 prostate is 20.2%; with K-562 leukemia, 10.5%; in the experiment on MALME-3M melanoma it was 31.8%; in the experiment on MDA-MB-231 breast, 42.3%; with RXF 393 renal it was -13.6% (active); in the experiment on SF-268 CNS it was 29.2%. For the same molecule, the growth in the experiment on SF-295 CNS is 24.7%; in the experiment with SF-539 CNS it was 20.1%; in the experiment with UACC-257 melanoma it was 66.2%; in the experiment on M14 melanoma it was 21.6%.
For the molecule `CC(=Nc1ccccc1)C1=C(O)C(Cc2cccc(F)c2)NC1=O` (stereo not given), the growth with DU-145 prostate is -37.9% (active); in the experiment with K-562 leukemia it was 5.47% (active); in the experiment with MALME-3M melanoma it was 39.8%; with MDA-MB-231 breast, 25.9%; in the experiment with RXF 393 renal it was 41.7%; in the experiment on SF-268 CNS, 31.1%. Also, the growth was -5.61% (active) with SF-295 CNS, -17.5% (active) in the experiment with SF-539 CNS, 40.6% with UACC-257 melanoma and 7.5% (active) in the experiment with M14 melanoma.
Consider `Clc1ccc(-c2n[nH]c3c2Cc2ccccc2-3)cc1Cl`, for which the growth was 130% in the experiment with DU-145 prostate; 92.4% in the experiment on K-562 leukemia; 102% in the experiment with MALME-3M melanoma; 98% in the experiment with MDA-MB-231 breast; 154% in the experiment on RXF 393 renal; 109% with SF-268 CNS. Moreover, the growth with SF-295 CNS was 99.5%; with SF-539 CNS, 95.6%; with UACC-257 melanoma, -6.12% (active); in the experiment on M14 melanoma, 100%.
In the case of `CC1Cc2ccccc2O1` (stereo not given), the growth with DU-145 prostate is 124%; in the experiment on K-562 leukemia, 117%; with MALME-3M melanoma, 126%; in the experiment on MDA-MB-231 breast, 115%; with RXF 393 renal, 118%; with SF-268 CNS it was 113%. For the same molecule, the growth with SF-295 CNS was 104%; in the experiment on SF-539 CNS, 100%; with UACC-257 melanoma, 112%; in the experiment on M14 melanoma it was 107%.
Turning to `CCOc1ccc(/C=N/N=C(N)N)cc1OCC`, the growth with DU-145 prostate was 117%; with K-562 leukemia it was 98.7%; in the experiment on MALME-3M melanoma it was 113%; with MDA-MB-231 breast, 108%; with RXF 393 renal it was 111%; with SF-268 CNS it was 96.2%. Further, the growth in the experiment with SF-295 CNS was 95.9%; with SF-539 CNS it was 99.8%; in the experiment with UACC-257 melanoma, 89.7%; with M14 melanoma it was 99.3%.
On to `Cc1cc(=O)n(-c2ccc(F)cc2)[nH]1`, for which the growth with DU-145 prostate is 109%; with K-562 leukemia, 99.1%; in the experiment with MALME-3M melanoma, 102%; in the experiment on MDA-MB-231 breast it was 105%; in the experiment with RXF 393 renal it was 93.5%; in the experiment on SF-268 CNS, 101%. Also, the growth in the experiment with SF-295 CNS was 86.8%; in the experiment with SF-539 CNS, 90.8%; in the experiment with UACC-257 melanoma, 103%; in the experiment with M14 melanoma it was 108%.
`C#C[C@H]1CCCCCC1O` (stereo not given in full): the growth with DU-145 prostate is 110%; in the experiment with K-562 leukemia, 101%; in the experiment with MALME-3M melanoma, 104%; in the experiment with MDA-MB-231 breast, 102%; in the experiment with RXF 393 renal, 103%; with SF-268 CNS, 105%. In addition, the growth in the experiment on SF-295 CNS is 108%; in the experiment with SF-539 CNS, 106%; in the experiment with UACC-257 melanoma it was 107%; in the experiment with M14 melanoma, 107%.
For `O=C(NCO)c1ccccc1`, the growth was 99.8% in the experiment with DU-145 prostate; 94.5% in the experiment on K-562 leukemia; 91.3% with MALME-3M melanoma; 117% in the experiment on MDA-MB-231 breast; 119% in the experiment on RXF 393 renal; 103% in the experiment with SF-268 CNS. The growth with SF-295 CNS is 110%; in the experiment with SF-539 CNS, 108%; with UACC-257 melanoma it was 111%; in the experiment with M14 melanoma it was 106%.
In the case of `CC(=O)Nc1c(C)cc(C)cc1C`, the growth in the experiment with DU-145 prostate was 101%; with K-562 leukemia, 96.3%; in the experiment with MALME-3M melanoma, 102%; in the experiment with MDA-MB-231 breast, 114%; with RXF 393 renal, 113%; with SF-268 CNS it was 95.4%. For the same molecule, the growth in the experiment on SF-295 CNS was 94.3%; in the experiment on SF-539 CNS it was 103%; with UACC-257 melanoma, 104%; in the experiment with M14 melanoma, 101%.
`S=c1sc2ccccc2n1CN1CCCCC1`: the growth was 99.8% in the experiment with DU-145 prostate; 124% in the experiment on K-562 leukemia; 86.6% in the experiment on MALME-3M melanoma; 98.4% in the experiment on MDA-MB-231 breast; 110% in the experiment with RXF 393 renal; 92.5% with SF-268 CNS. Further, the growth is 102% in the experiment with SF-295 CNS, 105% in the experiment with SF-539 CNS, 104% in the experiment on UACC-257 melanoma and 100% in the experiment on M14 melanoma.

Source of the values: PubChem BioAssay (NCI).
